Test results from PubChem BioAssay (NCATS).
Values joined by “and” are separate entries in the source; they are usually repeats but may differ in a detail not shown here. Equal entries are not always repeated. Inconclusive results are not listed. Entries that show only a call come without a potency. Active and inactive are the calls of the source. Unless noted, calls follow the shape of the dose curve; as a rule, active = well fitted inhibition curve with a large enough effect; inconclusive = small, poorly fitted or top-dose-only effect; inactive = flat fitted curve, though single readings scatter.

How the values were obtained:
[1] = molecular target: Ubiquitin carboxyl-terminal hydrolase 1 (Homo sapiens) (UniProt O94782); assay: Inhibitors of USP1/UAF1: Pilot qHTS (AID 504865); also: nearly all actives have a fitted effect of over 35% in size; also: potency is read from the fitted curve at half-maximal effect
Method in brief: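 In 50mM HEPES pH 7.8 containing 0.5mM EDTA, 1mM TCEP, 0.1 mg/ml BSA and 0.01% Tween-20, 1nM USP1/UAF1 is exposed to compound for 15 min, then Ub-Rho (150nM final) is added and fluorescence is read over time.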

[2] = molecular target: Bile acid receptor (Homo sapiens) (UniProt Q96RI1); assay: qHTS assay for small molecule antagonists of farnesoid X receptor signaling (AID 588526; calls by dose curve)
Method in brief: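 Antagonist mode: titrated compounds tested against chenodeoxycholic acid stimulation (normalized to 50 uM CDCA and DMSO) in GeneBLAzer HEK293T cells for 16 h. Beta-lactamase read by CCF4 fluorescence; IC50 from Hill fits.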

[3] = qHTS assay for small molecule antagonists of peroxisome proliferator-activated receptor delta signaling (AID 588535); settings: HEK293T PPARd-UAS-bla, beta-lactamase FRET ratio, 18 h; 460 nm channel;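 also: cells co-treated with a PPAR-delta agonist as stimulator during compound exposure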
Method in brief: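 Fluorescence from CCF4-loaded GeneBLAzer PPAR-delta-UAS-bla HEK293T cells (2 hrs RT loading) quantified reporter inhibition after an 18 hr, 37 C compound exposure across a titration.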

[4] = molecular target: Peroxisome proliferator-activated receptor gamma (Homo sapiens) (UniProt P37231); assay: qHTS assay for small molecule agonists of peroxisome proliferator-activated receptor gamma signaling (AID 588536; active = well fitted curve in the direction sought with a large enough effect in the signal ratio, with a control signal flat, not every such curve was filed as active; the % refers to the signal ratio)
Method in brief: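 Compound treatment: 16 h, 37 C, HEK293 GeneBLAzer cells. Detection: CCF4, 2 h RT. Values: Hill-fit EC50, efficacy as % of 2 uM rosiglitazone.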

[5] = molecular target: Androgen receptor (Homo sapiens) (UniProt P10275); assay: qHTS assay for small molecule agonists of androgen receptor signaling (AID 588515; active = well fitted curve in the direction sought with a large enough effect in the signal ratio, with a control signal flat; the % refers to the signal ratio); settings: AR-UAS-bla HEK293, beta-lactamase ratio, agonist 16 h; stronger effect = higher value
Method in brief: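 Stimulation of an AR-responsive β-lactamase reporter in GripTite HEK293 cells was measured after 16 h compound exposure at 37 °C, via CCF4 fluorescence after 2 h RT. EC50 from Hill fits, normalized to R1881 at 30 nM.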

[6] = molecular target: Androgen receptor (Homo sapiens) (UniProt P10275); assay: qHTS assay for small molecule antagonists of androgen receptor signaling (AID 588516; active = well fitted curve in the direction sought with a large enough effect in the signal ratio, with a control signal flat, not every such curve was filed as active; the % refers to the signal ratio)
Method in brief: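 Cells were plated and incubated 5 h, compounds added in titration, then R1881 (10 nM final) as agonist. After 16 h at 37 C, CCF4 substrate was loaded for 2 h at room temperature and fluorescence measured.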

[7] = molecular target: Glucocorticoid receptor (Homo sapiens) (UniProt P04150); assay: qHTS assay for small molecule antagonists of glucocorticoid receptor signaling (AID 588533; active = well fitted inhibition curve with a large enough effect in the signal ratio, with a control signal flat, not every such curve was filed as active; the % refers to the signal ratio;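 also: cells stimulated with 2 nM dexamethasone as agonist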; also: potency is read from the fitted curve at half-maximal effect)
Method in brief: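 Antagonist-mode qHTS: compound titrations added to GRE-bla HeLa cells, then dexamethasone 2 nM final; 18 h, 37 C. CCF4 FRET fluorescence normalized to dexamethasone and DMSO; IC50 from Hill fit.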

[8] = molecular target: DNA dC->dU-editing enzyme APOBEC-3G (Homo sapiens) (UniProt Q9HC16); assay: qHTS for inhibitors of Vif-A3G interactions: Validation (AID 588379)
Method in brief: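 Yellow fluorescence (Ex 488, Em 500-530) of Vif-coexpressing HeLa A3G-eYFP cells, scanned by Acumen cytometer, reports blocked A3G degradation. Cells plated at 700/well overnight at 37 deg C before compound addition, then a further overnight compound incubation at 37 deg C.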

Ubiquitin carboxyl-terminal hydrolase 1 (Homo sapiens), sequence (O94782 whole entry, looked up): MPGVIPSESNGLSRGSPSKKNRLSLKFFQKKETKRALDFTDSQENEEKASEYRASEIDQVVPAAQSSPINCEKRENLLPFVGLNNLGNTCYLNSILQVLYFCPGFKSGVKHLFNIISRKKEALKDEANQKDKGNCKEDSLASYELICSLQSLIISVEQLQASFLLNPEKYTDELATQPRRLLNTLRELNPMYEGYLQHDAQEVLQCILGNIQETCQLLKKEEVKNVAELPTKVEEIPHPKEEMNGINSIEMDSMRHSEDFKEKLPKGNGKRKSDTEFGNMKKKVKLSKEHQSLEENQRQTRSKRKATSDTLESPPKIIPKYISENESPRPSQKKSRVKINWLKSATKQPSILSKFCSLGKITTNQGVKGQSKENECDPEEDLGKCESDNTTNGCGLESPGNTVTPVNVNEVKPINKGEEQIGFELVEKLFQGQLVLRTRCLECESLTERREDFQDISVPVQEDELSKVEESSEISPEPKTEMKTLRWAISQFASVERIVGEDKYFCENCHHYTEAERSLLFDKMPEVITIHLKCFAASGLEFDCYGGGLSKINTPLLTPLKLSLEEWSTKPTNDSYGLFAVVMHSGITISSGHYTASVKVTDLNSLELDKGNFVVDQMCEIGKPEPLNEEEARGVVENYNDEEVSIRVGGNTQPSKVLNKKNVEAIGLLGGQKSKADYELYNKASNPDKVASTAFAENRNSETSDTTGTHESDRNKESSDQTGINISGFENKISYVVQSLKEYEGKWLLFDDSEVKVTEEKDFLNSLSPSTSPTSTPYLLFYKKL
Bile acid receptor (Homo sapiens), sequence (Q96RI1 whole entry, looked up): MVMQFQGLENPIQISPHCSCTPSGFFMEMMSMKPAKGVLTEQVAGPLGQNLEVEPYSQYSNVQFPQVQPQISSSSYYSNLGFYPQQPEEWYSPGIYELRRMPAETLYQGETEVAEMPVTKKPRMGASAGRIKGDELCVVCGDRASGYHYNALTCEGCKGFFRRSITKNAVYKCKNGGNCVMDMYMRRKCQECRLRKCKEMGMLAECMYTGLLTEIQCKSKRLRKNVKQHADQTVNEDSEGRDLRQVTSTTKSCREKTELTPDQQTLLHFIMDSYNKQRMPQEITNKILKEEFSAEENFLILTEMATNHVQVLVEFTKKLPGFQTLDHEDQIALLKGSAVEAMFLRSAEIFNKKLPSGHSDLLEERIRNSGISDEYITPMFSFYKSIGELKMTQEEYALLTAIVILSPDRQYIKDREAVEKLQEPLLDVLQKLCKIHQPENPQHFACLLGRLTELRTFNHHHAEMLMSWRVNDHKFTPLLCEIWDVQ
Glucocorticoid receptor (Homo sapiens), sequence (P04150 whole entry, looked up): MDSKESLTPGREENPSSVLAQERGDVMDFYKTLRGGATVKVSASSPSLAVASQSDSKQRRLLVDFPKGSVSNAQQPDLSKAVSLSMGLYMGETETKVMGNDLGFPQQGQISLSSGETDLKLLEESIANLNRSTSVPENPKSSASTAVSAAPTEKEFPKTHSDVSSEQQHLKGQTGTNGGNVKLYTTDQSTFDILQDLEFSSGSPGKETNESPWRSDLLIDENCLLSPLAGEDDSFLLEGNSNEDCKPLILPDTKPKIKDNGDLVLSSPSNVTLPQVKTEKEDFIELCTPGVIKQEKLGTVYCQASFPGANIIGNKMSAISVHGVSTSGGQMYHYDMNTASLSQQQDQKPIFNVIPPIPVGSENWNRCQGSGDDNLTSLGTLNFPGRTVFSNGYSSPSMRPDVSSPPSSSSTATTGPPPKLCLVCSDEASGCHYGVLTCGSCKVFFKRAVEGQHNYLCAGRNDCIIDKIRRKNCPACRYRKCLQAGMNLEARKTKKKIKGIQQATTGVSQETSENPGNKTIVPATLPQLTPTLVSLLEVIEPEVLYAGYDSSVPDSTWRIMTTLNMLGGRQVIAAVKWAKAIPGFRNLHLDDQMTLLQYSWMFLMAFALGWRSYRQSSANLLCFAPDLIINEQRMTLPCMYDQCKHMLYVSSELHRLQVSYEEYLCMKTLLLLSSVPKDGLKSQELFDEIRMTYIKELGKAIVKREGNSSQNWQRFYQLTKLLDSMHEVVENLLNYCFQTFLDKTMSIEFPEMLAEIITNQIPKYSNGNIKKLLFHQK
DNA dC->dU-editing enzyme APOBEC-3G (Homo sapiens), sequence (Q9HC16 whole entry, looked up): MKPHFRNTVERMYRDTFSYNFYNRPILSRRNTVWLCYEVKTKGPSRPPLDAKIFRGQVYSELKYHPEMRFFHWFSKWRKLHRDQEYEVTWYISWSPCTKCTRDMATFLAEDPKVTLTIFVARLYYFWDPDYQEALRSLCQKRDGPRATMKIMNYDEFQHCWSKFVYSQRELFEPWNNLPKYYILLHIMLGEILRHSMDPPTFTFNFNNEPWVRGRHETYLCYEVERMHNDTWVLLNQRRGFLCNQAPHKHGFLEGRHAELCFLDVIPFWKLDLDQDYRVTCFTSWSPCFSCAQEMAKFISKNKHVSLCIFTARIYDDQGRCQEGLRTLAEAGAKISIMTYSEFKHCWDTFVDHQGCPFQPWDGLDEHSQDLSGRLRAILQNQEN
Androgen receptor (Homo sapiens), sequence (P10275 whole entry, looked up): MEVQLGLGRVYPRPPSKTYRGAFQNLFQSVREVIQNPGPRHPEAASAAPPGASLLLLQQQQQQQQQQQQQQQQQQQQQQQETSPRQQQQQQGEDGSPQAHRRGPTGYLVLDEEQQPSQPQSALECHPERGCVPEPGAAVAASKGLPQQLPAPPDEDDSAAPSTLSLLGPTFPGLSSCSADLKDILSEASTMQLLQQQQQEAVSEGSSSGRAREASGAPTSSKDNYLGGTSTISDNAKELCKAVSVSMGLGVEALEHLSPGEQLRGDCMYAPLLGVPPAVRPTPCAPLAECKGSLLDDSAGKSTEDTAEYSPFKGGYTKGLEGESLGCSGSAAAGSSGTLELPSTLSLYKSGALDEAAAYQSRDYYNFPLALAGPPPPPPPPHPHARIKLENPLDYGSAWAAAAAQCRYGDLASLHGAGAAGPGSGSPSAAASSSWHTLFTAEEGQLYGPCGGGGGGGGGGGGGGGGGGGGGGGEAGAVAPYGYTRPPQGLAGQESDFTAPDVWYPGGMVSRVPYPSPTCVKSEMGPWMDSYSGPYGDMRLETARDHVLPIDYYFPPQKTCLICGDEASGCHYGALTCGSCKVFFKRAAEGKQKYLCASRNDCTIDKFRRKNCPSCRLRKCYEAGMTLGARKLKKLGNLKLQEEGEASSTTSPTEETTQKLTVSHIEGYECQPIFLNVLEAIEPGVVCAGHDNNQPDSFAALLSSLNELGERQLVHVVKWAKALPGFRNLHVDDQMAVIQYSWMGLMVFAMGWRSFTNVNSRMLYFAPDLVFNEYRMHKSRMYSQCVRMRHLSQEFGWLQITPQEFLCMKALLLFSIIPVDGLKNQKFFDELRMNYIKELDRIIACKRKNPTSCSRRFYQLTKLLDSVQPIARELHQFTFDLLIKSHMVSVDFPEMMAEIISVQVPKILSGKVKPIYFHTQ
Peroxisome proliferator-activated receptor gamma (Homo sapiens), sequence (P37231 whole entry, looked up): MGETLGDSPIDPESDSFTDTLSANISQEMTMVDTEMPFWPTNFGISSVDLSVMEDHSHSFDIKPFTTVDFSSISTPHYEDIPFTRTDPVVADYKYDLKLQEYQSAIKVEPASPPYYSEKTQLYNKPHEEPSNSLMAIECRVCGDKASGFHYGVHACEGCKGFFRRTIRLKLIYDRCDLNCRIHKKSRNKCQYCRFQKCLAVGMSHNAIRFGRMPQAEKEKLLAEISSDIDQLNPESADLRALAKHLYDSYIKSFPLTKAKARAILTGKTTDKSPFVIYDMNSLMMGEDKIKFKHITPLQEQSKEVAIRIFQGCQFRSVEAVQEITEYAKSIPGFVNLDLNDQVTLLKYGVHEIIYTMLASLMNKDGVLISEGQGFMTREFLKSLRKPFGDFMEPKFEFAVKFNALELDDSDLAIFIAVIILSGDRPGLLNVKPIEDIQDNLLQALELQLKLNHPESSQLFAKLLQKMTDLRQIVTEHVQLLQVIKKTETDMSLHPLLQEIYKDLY

With CN(CCO)CC(O)Cn1cnc2c1c(=O)n(C)c(=O)n2C (stereo not given) (tested in a mixture with another compound) as the compound, how does the Potency [1] read?
Its Potency is “inactive”.

And the outcome [2]?
The outcome was “inactive”.

What about the max response [3] of the same compound?
Its max response is 15.9%.

And the outcome [4]?
Its outcome is “inactive”.

For CCCCCCCCCCCCCCCCCC(=O)OC[C@@H](O)[C@H]1OC[C@H](O)[C@H]1O, which Potency [1] is on record?
The Potency was “inactive”.

What about the activation [5] of the same compound?
The activation was 14.2% (inactive).

What about the outcome [6] of the same compound?
The outcome was “inactive”.

What about the outcome [2] of the same compound?
Its outcome is “inactive”.

What about the Potency [7] of the same compound?
Its Potency is “inactive”.

What about the max response [3] of the same compound?
The max response was 30.1%.

What about the outcome [4] of the same compound?
The outcome was “inactive”.

With O=C1c2ccccc2CN2C(=O)c3ccccc3CN12 as the compound, how does the Potency [1] read?
Its Potency is “inactive”.

For C[Si](C)(C)O[Si](C)(C)C, which Potency [1] is on record?
The Potency was “inactive”.

And the outcome [2]?
Its outcome is “inactive”.

What about the max response [3] of the same compound?
The max response was 8.43%.

And the outcome [4]?
Its outcome is “inactive”.

What does the source list for Nc1ncnc2c1ncn2[C@H]1CC[C@@H](CO)O1?
Potency [1]: inactive; outcome [2]: inactive; max response [3]: -13.3% and 61.6%; outcome [4]: inactive

Which results are given for O=C(O)Cc1nn(Cc2ccc(Br)cc2F)c(=O)c2ccccc12?
Potency [1]: inactive; outcome [8]: inactive

Which Potency [1] does the source give for O=C(O)/C=C/c1ccccc1 here?
The Potency was “inactive”.

With CN(C)c1ccc(C(=C2C=CC(=[N+](C)C)C=C2)c2c(O)c(S(=O)(=O)[O-])cc3cc(S(=O)(=O)O)ccc23)cc1 as the compound, how does the Potency [1] read?
Its Potency is 56.2 µM (active).

For CN(Cc1ccccc1)Cc1ccccc1, which Potency [1] is on record?
The Potency was “inactive”.

Which Potency [1] does the source give for CC12CCC(C[N+](C)(CCC[N+](C)(C)C)C1)C2(C)C (stereo not given) here?
Its Potency is “inactive”.

With CC(C)[C@@H](N)C(=O)O as the compound, how does the Potency [1] read?
The Potency was “inactive”.

For O=P(O)(O)OP(=O)(O)OP(=O)(O)O, which Potency [1] is on record?
The Potency was “inactive”.

What does the source list for CC(C)O?
Potency [1]: inactive; outcome [2]: inactive; max response [3]: 15.2%; outcome [4]: inactive

With CN1C(C(=O)Nc2ccccn2)C(=O)c2sc(Cl)cc2S1(=O)=O (stereo not given) as the compound, how does the Potency [1] read?
Its Potency is “inactive”.

With NCC[C@H](O)C(=O)N[C@@H]1C[C@H](N)[C@@H](O[C@H]2O[C@H](CN)[C@@H](O)[C@H](O)[C@H]2O)[C@H](O)[C@H]1O[C@H]1O[C@H](CO)[C@@H](O)[C@H](N)[C@H]1O as the compound, how does the Potency [1] read?
The Potency was “inactive”.

With C[C@H](N)C(=O)N[C@@H](C)P(=O)(O)O as the compound, how does the Potency [1] read?
The Potency was “inactive”.

For OCl, which Potency [1] is on record?
Its Potency is “inactive”.

And the outcome [2]?
The outcome was “inactive”.

What about the max response [3] of the same compound?
Its max response is -10.3%.

What about the outcome [4] of the same compound?
Its outcome is “inactive”.

For N[C@H](CC(=O)O)C(=O)O, which Potency [1] is on record?
Its Potency is “inactive”.

And the outcome [8]?
Its outcome is “inactive”.

With OCc1ccccc1 as the compound, how does the Potency [1] read?
The Potency was “inactive”.

What about the activation [5] of the same compound?
The activation was -14.4% (inactive).

What about the outcome [6] of the same compound?
Its outcome is “inactive”.

And the Potency [7]?
Its Potency is “inactive”.

And the outcome [4]?
Its outcome is “inactive”.

With ClC(Cl)Cl as the compound, how does the Potency [1] read?
The Potency was “inactive”.

What about the outcome [2] of the same compound?
The outcome was “inactive”.

What about the Potency [7] of the same compound?
Its Potency is “inactive”.

Which results are given for CC(C)CCC[C@@H](C)[C@H]1CC[C@H]2[C@@H]3CC=C4C[C@@H](O)CC[C@]4(C)[C@H]3CC[C@]12C?
Potency [1]: inactive; outcome [2]: inactive; outcome [4]: inactive

For Cc1ncc[nH]1, which Potency [1] is on record?
Its Potency is “inactive”.

And the outcome [2]?
Its outcome is “inactive”.

What about the Potency [7] of the same compound?
The Potency was “inactive”.

And the max response [3]?
The max response was 34.3%.

And the outcome [4]?
Its outcome is “inactive”.

With COc1ccc(C[C@H](C)NC[C@@H](O)c2ccc(O)c(NC=O)c2)cc1 as the compound, how does the Potency [1] read?
Its Potency is “inactive”.

And the outcome [8]?
Its outcome is “inactive”.

Which results are given for CCCCC?
Potency [1]: inactive; outcome [2]: inactive; Potency [7]: inactive; max response [3]: 25%

With C[C@H]1O[C@@H](O[C@H]2[C@@H](O)C[C@H](O[C@H]3[C@@H](O)C[C@H](O[C@H]4CC[C@@]5(C)[C@H](CC[C@@H]6[C@@H]5C[C@@H](O)[C@]5(C)[C@@H](C7=CC(=O)OC7)CC[C@]65O)C4)O[C@@H]3C)O[C@@H]2C)C[C@H](O)[C@@H]1O as the compound, how does the Potency [1] read?
Its Potency is “inactive”.

And the outcome [8]?
The outcome was “inactive”.

What about the Potency [7] of the same compound?
The Potency was 1 µM (active) and 562 nM (active).

With CCCC(=O)O as the compound, how does the Potency [1] read?
Its Potency is “inactive”.

Which Potency [1] does the source give for COC(=O)CC[C@H](N)C(=O)O here?
The Potency was “inactive”.

Which Potency [1] does the source give for CC(C)(Oc1ccc(C2CCCc3ccccc32)cc1)C(=O)O (stereo not given) here?
The Potency was “inactive”.

Which Potency [1] does the source give for CC1CCC(NC(=O)N(CCCl)N=O)CC1 (stereo not given) here?
The Potency was “inactive”.

Which Potency [1] does the source give for C[C@H](CCC(=O)O)[C@H]1CC[C@H]2[C@@H]3CC[C@@H]4C[C@H](O)CC[C@]4(C)[C@H]3C[C@H](O)[C@]12C here?
The Potency was “inactive”.

And the outcome [2]?
Its outcome is “inactive”.

Which Potency [1] does the source give for CCCCO here?
Its Potency is “inactive”.

What about the outcome [2] of the same compound?
Its outcome is “inactive”.

What about the max response [3] of the same compound?
Its max response is 1.82%.

What about the outcome [4] of the same compound?
Its outcome is “inactive”.

With OCCOCCOCCO as the compound, how does the Potency [1] read?
Its Potency is “inactive”.

What about the outcome [6] of the same compound?
Its outcome is “inactive”.

What about the Potency [7] of the same compound?
The Potency was “inactive”.

And the outcome [4]?
Its outcome is “inactive”.

For O=C1c2ccccc2C(=O)c2c1ccc(O)c2O, which outcome [8] is on record?
The outcome was “inactive”.

Which outcome [8] does the source give for Cc1cc(-c2ccc(N=Nc3ccc4c(S(=O)(=O)O)cc(S(=O)(=O)O)c(N)c4c3O)c(C)c2)ccc1N=Nc1ccc2c(S(=O)(=O)O)cc(S(=O)(=O)O)c(N)c2c1O here?
The outcome was “inactive”.

With CC(C)[C@@H]1CC[C@@H](C)C[C@H]1O as the compound, how does the activation [5] read?
Its activation is 9.8% (inactive).

What about the outcome [6] of the same compound?
The outcome was “inactive”.

With C=C1C(CCl)(CCl)C2(Cl)C(Cl)C(Cl)C1(Cl)C2(Cl)Cl (stereo not given) as the compound, how does the activation [5] read?
The activation was -14.5% (inactive).
